Screens as filed in PubChem.
Compounds with a hit are over-represented: about 2.4% of the library has one in this group of screens.
Pol beta inh – blocks human DNA polymerase beta activity. 1.3% of 340,000 active. Potency, µM (titrated, usually from 114 µM), without a hit: at the highest dose activity change, negative = inhibition, actives largely listed as inhibitors. Pol beta primer extension/strand displacement, fluorescence kinetic; note: % is set by controls: 0 for no effect and ±100 for the full control effect
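Enzyme-only controls used 10 nM Pol beta; buffer lacking enzyme served as negative control. Compound preincubated 15 min, then 50 nM substrate added; 0 and 10 min reads at room temperature.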
POLH inh – DNA polymerase eta (human) inhibition; Q9Y253; 1.2% of 390,000 active; recombinant Pol eta, fluorescent DNA replication assay; Potency, µM (top dose mostly 114 µM), without a hit: at the top dose activity change, negative = inhibition, actives largely listed as inhibitors; note: % is set by controls: 0 for no effect and ±100 for the full control effect
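Pol eta (10 nM) was preincubated with compounds for 15 min at room temperature, after which fluorescent replication substrate (50 nM final) was added to start the reaction. Fluorescence was read kinetically at 0 and 10 min.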
POLK inh – DNA polymerase kappa (human) inhibition. Q9UBT6. purified Pol kappa, fluorescent DNA synthesis assay, 10 min. Potency, µM (top dose mostly 107 µM), inactives show at the highest dose activity, negative = inhibition, actives largely listed as inhibitors. 0.53% of 400,000 active; note: % is set by controls: 0 for no effect and ±100 for the full control effect
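Enzyme at 10 nM met test compounds for 15 min at room temperature. Substrate addition (50 nM final) began the reaction, which was monitored by fluorescence at 0 and 10 min.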
FEN1 inh – inhibitors of human flap endonuclease 1; P39748; Recombinant FEN1 flap cleavage, fluorescence, 15 min; Potency, µM (series often up to 114 µM), for the others: at the highest dose activity change, negative = inhibition, most hits filed as inhibitors; 0.35% of 390,000 active; AID 588795; note: % is set by controls: 0 for no effect and ±100 for the full control effect; nearly all actives have a fitted effect of over 65% in size
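FEN1 at 10 nM preincubated with compounds 15 min at room temperature, then flap DNA substrate added at 50 nM final. Signal read at 0 and 15 min; concentration-response fitted with four-parameter Hill equation.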
POLI inh – DNA polymerase iota (human) inhibition; Pol iota fluorescent replication assay, 10 min; Q9UNA4; 1% of 390,000 active; Potency, µM (titrated, usually from 115 µM), for the others: top-dose activity, negative = inhibition, usual class: inhibitors
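Pol iota at 10 nM preincubated 15 min with compounds at room temperature; reaction started with fluorescent substrate, 50 nM final. Fluorescence read kinetically at 0 and 10 min; buffer-only wells as negative control.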
TDP1 inh – inhibitors of human tyrosyl-DNA phosphodiesterase TDP1; AID 485290; Potency, µM (doses to about 130 µM), for the others: at the top dose activity change, negative = inhibition, usual class: inhibitors; 0.28% of 350,000 active; Q9NUW8; recombinant TDP1, AlphaScreen DNA substrate cleavage; note: % is set by controls: 0 for no effect and ±100 for the full control effect; nearly all actives have a fitted effect of over 40% in size
Target sequence (Q9NUW8 whole entry, looked up): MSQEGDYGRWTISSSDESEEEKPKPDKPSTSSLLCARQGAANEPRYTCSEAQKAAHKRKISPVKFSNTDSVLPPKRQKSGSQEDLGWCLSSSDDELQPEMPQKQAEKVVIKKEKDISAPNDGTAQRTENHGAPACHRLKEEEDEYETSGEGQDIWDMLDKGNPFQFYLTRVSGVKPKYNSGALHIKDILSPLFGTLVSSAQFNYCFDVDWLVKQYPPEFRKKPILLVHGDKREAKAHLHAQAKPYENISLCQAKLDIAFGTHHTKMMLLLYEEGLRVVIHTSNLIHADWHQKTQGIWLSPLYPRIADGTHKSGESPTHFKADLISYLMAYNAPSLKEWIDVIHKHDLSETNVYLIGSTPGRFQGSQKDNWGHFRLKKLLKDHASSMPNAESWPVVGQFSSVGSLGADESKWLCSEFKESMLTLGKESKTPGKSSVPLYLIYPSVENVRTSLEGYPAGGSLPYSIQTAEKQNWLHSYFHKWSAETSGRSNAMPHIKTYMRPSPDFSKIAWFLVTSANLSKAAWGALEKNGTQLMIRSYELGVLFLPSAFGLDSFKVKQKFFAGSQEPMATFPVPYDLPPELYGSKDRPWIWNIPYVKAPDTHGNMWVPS
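AlphaScreen read-out: signal falls as enzyme removes the 3' tyrosine-FITC from a 5'-biotinylated DNA oligo (15 nM, 5 min, RT). Enzyme was E. coli-made recombinant Tdp1 at 1 nM, exposed to compound for 15 min beforehand; beads 10 ug/ml, 10 min.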
Active calls of the source: *; ? = inconclusive; nt = no result shown; [ ] = another dose, or the depositor's remark. Calls come from the whole dose curve; as a rule, active = well fitted curve in the direction sought with a large enough effect; inconclusive = small, poorly fitted or top-dose-only effect, or another doubt; inactive = no such curve, though single readings can be large; an effect the other way counts as inactive or inconclusive. Potency is the fitted concentration of half-maximal effect.

SMILES	Pol beta inh	POLH inh	POLK inh	FEN1 inh	POLI inh	TDP1 inh
O=C(O)c1cccc(-n2sc3ccccc3c2=O)c1	nt	-15%	-7%	20µM*	?	0%
Cc1ccc(O)c(C2=Nc3ccccc3N=C(c3cccs3)C2)c1	30%	-7%	-8%	-12%	15%	?
O=C(CSc1nnc(Cc2csc(Nc3cccc(Cl)c3)n2)o1)N1CCc2ccccc21	1%	?	-28%	-2%	79µM*	-4%
O=C1N=C(N2CCN(c3ccccc3)CC2)S/C1=C/c1ccco1	?	-16%	?	-26%	45µM*	3%
Cn1sc(=O)n(Cc2ccccc2)c1=O	nt	nt	16%[60.1 µM]	nt	nt	12%
COc1ccc2cc(C(=O)NCc3ccco3)c(=Nc3ccc(C(=O)O)cc3)oc2c1	20%	89µM*	-5%	?	-10%	2%
CSc1nc(NCCOCCO)c2sc3nc(-c4ccco4)c4c(c3c2n1)CCC4	3.5µM*	-13%	-1%	2%	12%	35µM*
Cc1ccc(NC(=O)c2cc(-c3ccc(C)o3)nc3ccccc23)cc1	?	-10%	?	-1%	?	2%
Oc1c(Br)cc(/C=N/n2c(-c3ccccc3)n[nH]c2=S)c(Br)c1O	0.25µM*	nt	nt	nt	nt	?
C[C@H]1C2=C3C(CC[C@H]4C(OCc5ccc(F)cc5C(F)(F)F)OC[C@](C)([C@@H]34)N(C(=O)OC(C)(C)C)C2)C2COC(=O)OCC21 (some centres not stated)	nt	nt	nt	nt	nt	8%
CCn1c(SCC(=O)N/N=C(\C)c2ccco2)nnc1-c1ccccc1	13%	-6%	5%	-4%	13%	-5%
CC1=NN(c2cc(Cl)c(S(=O)(=O)O)cc2Cl)C(=O)C1	nt	22µM*	?	-16%	?	nt
O=C1c2ccccc2NC(c2ccccc2OCc2ccccc2)N1Cc1ccco1 (configuration not stated)	nt	nt	-2%	?	-5%	1%
O=C(c1cccs1)c1no[n+]([O-])c1C(=O)c1cccs1	4%	-13%	-5%	5%	25µM*	-11%
COc1cc(Nc2nc(SCC(=O)c3ccc(Br)cc3)nc3ccccc23)cc(OC)c1	?	?	1%[60.1 µM]	2%	79µM*	-14%
COc1ccc(/C=N/NC(=O)c2ccccc2O)cc1Cn1cc([N+](=O)[O-])cn1	56µM*	18%	-4%	-4%	-7%	5%
N=C1CCC(=N)c2c1c(O)c1ccccc1c2O	40µM*	13µM*	22µM*	40µM*	22µM*	5%
Cn1c(N)c(C(=O)COC(=O)C2Cc3ccccc3CN2S(C)(=O)=O)c(=O)n(C)c1=O (configuration not stated)	nt	13µM*	nt	nt	nt	nt
CCc1cccc(CC)c1-n1c(SCC(=O)N2CCCc3ccccc32)nc(O)cc1=O	nt	-16%	45µM*	-23%	?	3%
CCc1ccc(/C=C2\SC(=S)N(CCCC(=O)Nc3ccccn3)C2=O)cc1	4%	-30%	-6%	2%	3%	3%
CC(C)(C)c1c(Cl)c(O)c(-c2ccccc2)c(=O)n1-c1ccccc1	11%	9%	-12%	-17%	1.1µM*	1%
Cc1nnc(NC(=O)CSc2nccn2-c2cccc(Cl)c2)s1	1%	-7%	-11%[60.1 µM]	-1%	14%	8%
C#CCOCCOCCOCCNc1nc(N2CCN(C(=O)Cn3cc(CCCN=C(N)N)nn3)CC2)nc(N2CCN(C(=O)[C@H]([C@@H](C)CC)n3cc(CCC(=O)O)nn3)CC2)n1	-1%	3%	1%	2%	89µM*	4%
CCCCn1c(=O)c2c(O)cc(=O)oc2c2ccccc21	?	?	-5%	-19%	8%	-2%
COc1cc(Cl)c(C)cc1NC(=O)c1cc2ccc3cccnc3c2[nH]1	40µM*	?	-7%	-4%	?	3%
SMILES	Pol beta inh	POLH inh	POLK inh	FEN1 inh	POLI inh	TDP1 inh
COC/C=C/c1cc(F)c(S(=O)(=O)N2CCN(S(=O)(=O)c3ccc4c(c3)OCCO4)CC2)cc1F	nt	nt	nt	nt	nt	0%
CCOc1ccc2nc(SCC(=O)c3ccc(O)cc3O)sc2c1	35µM*	?	?	4%	?	nt
CC(c1ccc(N(C)C)cc1)c1ccnc2ccccc12 (configuration not stated)	nt	nt	-9%	-20%	5%	nt
Cc1onc(-c2ccc(Br)cc2)c1C(=O)Nc1ccc(Br)cc1F	-5%	-9%	-16%[60.1 µM]	12%	3%	3%
O=C(O)c1ccc(N2Cc3ccccc3C2)cc1O	45µM*	5.6µM*	?	?	?	-7%
O=C1CCCC2=C1C(c1cccs1)Nc1ccc3ncccc3c12 (configuration not stated)	?	-9%	-4%	2%	39%	-1%
COc1ccc(CCn2c(NN)nc3c2c(=O)[nH]c(=O)n3C)cc1	8%	89µM*	-19%	14%	25µM*	nt
COCCOC(=O)C1=C(C)NC2(O)c3ccccc3C(=O)C12O (configuration not stated)	-1%	-2%	4%[60.1 µM]	15%	32µM*	-1%
CCOC(=O)c1cccc(NC(=O)CC2C(=O)N(c3ccc(Cl)cc3)C(=O)N2C2CCCC2)c1 (configuration not stated)	-17%	-17%	-21%	-8%	0%	-3%
COCCNC(=O)/C(C#N)=C/c1cccc(/C=C(\C#N)C(=O)NCCOC)c1	-1%	-10%	-7%	1%	116%	3%
O=Cc1ccc(Cl)cc1	nt	nt	-11%	-13%	-8%	9%
Cc1ccc(CC2S/C(=C(/C#N)C(=O)NCc3ccco3)N(c3ccccc3)C2=O)cc1 (configuration not stated)	13%	-7%	-7%	11%	11%	5%
CCOc1ccc(NC(=O)CCCc2nc(-c3cccc(OC)c3)no2)cc1	8%	-13%	-15%	12%	15%	5%
CN(C)c1ccc(/C=C/c2ccnc3ccc4ccccc4c23)cc1	nt	nt	28µM*	11µM*	?	nt
C(=C\c1nc2ccccc2s1)/c1ccc2c(c1)OCO2	nt	nt	0%	-23%	1%	nt
